{"source": "paper PMC7862700", "about": "“An all-to-all approach to the identification of sequence-specific readers for epigenetic DNA modifications on cytosine”", "assay_in_all_cases": "DAPPL (digital affinity profiling via proximity ligation, sequencing); 10 mM Tris-HCl pH 7.5, 50 mM NaCl, 1 mM DTT, 4% glycerol, room temperature, 30 min; GST-TFs on glutathione beads, 16-mer random dsDNA library, 0.1% formaldehyde crosslink after washing; high values mean tight binding", "settings_in_all_cases": "protein: recombinant; tags: N-terminal GST; dsDNA, one strand shown", "key": {"ERG": {"target": "T1, ERG (Homo sapiens, UniProt P11308 1-479)", "T1 sequence": "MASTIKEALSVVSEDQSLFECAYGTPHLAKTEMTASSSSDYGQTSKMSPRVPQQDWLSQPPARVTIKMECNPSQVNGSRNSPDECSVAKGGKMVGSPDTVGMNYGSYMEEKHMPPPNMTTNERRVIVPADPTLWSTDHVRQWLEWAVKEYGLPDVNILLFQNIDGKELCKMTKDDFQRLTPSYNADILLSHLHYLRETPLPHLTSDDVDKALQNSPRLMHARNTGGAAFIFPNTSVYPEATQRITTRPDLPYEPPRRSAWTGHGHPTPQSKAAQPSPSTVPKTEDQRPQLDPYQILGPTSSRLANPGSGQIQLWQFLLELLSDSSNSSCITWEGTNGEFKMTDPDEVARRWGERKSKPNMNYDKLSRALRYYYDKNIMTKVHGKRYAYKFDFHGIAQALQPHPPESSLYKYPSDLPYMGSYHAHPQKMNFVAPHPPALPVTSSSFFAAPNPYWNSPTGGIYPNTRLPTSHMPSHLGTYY", "summary_of_the_method": "(§1)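 A tag-only sample was pooled with DNA-barcoded human transcription factors that had been expressed in yeast as GST fusions and captured on glutathione beads. The pools were incubated for 30 min at room temperature with 200 nmole of a random double-stranded 16-mer DNA library in Tris/NaCl/DTT/glycerol buffer, then washed, crosslinked with 0.1% formaldehyde, proximity-ligated (BsaI/T4 ligase, 1 h, 37 °C), PCR-amplified and sequenced on an Illumina NextSeq500. Binding signal is each hexamer's read frequency for a factor divided by its frequency for the tag-only sample.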"}, "EHF": {"target": "T2, EHF (Homo sapiens, UniProt Q9NZC4 1-300)", "T2 sequence": "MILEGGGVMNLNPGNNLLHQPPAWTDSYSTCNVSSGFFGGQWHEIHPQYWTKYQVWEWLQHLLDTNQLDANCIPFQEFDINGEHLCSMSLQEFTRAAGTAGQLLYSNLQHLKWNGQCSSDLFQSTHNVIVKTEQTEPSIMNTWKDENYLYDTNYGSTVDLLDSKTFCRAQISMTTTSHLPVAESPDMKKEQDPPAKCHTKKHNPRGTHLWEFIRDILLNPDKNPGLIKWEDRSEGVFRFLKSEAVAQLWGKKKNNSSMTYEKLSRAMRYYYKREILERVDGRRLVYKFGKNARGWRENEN", "summary_of_the_method": "as §1"}, "SPIC": {"target": "T3, SPIC (Homo sapiens, UniProt Q8N5J4 1-248)", "T3 sequence": "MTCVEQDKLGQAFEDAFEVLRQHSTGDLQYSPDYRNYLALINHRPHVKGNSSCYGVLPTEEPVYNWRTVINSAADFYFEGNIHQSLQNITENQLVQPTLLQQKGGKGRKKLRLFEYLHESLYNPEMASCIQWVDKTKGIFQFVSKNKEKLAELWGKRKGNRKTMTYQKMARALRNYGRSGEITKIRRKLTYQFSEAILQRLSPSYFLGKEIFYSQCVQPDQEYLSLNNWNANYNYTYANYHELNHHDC", "summary_of_the_method": "as §1"}, "ELK4": {"target": "T4, ELK4 (Homo sapiens, UniProt P28324-2 1-405)", "T4 sequence": "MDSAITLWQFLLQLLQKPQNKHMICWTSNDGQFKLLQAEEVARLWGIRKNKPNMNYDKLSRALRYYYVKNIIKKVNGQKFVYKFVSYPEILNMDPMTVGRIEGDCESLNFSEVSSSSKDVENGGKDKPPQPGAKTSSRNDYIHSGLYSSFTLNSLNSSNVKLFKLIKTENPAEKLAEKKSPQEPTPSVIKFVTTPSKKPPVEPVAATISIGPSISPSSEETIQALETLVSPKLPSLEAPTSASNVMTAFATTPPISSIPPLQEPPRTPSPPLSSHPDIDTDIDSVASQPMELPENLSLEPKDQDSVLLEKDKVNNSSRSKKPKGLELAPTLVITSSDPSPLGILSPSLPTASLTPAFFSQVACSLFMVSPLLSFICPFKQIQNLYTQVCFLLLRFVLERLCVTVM", "summary_of_the_method": "as §1"}, "ETV2": {"target": "T5, ETV2 (Homo sapiens, UniProt O00321 1-342)", "T5 sequence": "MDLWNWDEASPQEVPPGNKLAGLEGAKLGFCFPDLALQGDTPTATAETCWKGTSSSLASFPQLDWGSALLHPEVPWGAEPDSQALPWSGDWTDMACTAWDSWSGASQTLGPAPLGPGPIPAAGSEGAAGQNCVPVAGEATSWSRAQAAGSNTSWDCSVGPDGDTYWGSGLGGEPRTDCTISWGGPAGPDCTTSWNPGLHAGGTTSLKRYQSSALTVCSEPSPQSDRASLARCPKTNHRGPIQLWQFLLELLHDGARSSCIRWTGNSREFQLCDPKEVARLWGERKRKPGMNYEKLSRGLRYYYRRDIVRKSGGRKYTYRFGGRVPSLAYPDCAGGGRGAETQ", "summary_of_the_method": "as §1"}, "ELF3": {"target": "T6, ELF3 (Homo sapiens, UniProt P78545 1-371)", "T6 sequence": "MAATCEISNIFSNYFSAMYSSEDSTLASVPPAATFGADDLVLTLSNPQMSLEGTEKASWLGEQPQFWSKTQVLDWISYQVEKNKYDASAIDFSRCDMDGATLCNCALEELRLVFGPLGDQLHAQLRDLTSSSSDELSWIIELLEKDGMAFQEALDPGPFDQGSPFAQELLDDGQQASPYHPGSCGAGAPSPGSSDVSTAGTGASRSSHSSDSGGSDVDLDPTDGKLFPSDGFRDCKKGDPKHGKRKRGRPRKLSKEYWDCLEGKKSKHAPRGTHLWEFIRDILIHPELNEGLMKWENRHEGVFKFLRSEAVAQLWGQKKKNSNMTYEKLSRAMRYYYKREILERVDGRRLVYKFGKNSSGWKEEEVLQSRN", "summary_of_the_method": "as §1"}, "ETV1": {"target": "ETV1 (Homo sapiens, UniProt P50549 1-477)", "sequence (P50549 whole entry)": "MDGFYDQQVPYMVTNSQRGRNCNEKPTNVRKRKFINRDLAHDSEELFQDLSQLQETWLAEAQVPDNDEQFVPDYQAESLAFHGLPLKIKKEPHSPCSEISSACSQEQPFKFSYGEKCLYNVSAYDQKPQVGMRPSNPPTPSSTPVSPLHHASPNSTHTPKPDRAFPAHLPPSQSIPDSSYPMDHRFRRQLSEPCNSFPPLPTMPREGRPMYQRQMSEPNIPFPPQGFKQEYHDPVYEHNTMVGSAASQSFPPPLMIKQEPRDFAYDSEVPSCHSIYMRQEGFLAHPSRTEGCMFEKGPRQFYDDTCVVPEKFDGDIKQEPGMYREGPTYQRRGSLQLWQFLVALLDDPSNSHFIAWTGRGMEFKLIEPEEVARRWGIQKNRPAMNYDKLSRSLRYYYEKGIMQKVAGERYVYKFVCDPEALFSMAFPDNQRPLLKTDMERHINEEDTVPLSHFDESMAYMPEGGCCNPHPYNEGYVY", "summary_of_the_method": "as §1"}, "ETV3L": {"target": "T7, ETV3L (Homo sapiens, UniProt Q6ZN32 1-361)", "T7 sequence": "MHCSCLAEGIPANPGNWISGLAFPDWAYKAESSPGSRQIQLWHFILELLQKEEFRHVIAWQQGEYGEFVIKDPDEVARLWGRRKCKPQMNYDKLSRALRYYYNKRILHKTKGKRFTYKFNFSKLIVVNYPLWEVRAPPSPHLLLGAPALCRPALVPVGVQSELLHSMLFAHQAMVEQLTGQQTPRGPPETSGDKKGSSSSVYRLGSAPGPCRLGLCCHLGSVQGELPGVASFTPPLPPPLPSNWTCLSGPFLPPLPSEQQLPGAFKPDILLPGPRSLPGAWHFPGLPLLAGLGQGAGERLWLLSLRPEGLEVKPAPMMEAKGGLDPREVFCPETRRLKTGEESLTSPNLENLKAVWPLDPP", "summary_of_the_method": "as §1"}, "SPDEF": {"target": "T8, SPDEF (Homo sapiens, UniProt O95238 1-335)", "T8 sequence": "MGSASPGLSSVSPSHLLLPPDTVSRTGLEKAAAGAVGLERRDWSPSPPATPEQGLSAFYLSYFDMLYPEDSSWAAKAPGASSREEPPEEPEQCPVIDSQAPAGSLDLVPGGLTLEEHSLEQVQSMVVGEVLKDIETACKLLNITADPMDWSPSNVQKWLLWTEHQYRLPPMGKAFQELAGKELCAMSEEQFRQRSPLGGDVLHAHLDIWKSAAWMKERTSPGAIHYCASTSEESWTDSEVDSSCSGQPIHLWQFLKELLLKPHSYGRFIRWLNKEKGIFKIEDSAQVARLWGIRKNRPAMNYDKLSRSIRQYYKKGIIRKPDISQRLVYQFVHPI", "summary_of_the_method": "as §1"}, "ETV3": {"target": "T9, ETV3 (Homo sapiens, UniProt P41162-2 1-143)", "T9 sequence": "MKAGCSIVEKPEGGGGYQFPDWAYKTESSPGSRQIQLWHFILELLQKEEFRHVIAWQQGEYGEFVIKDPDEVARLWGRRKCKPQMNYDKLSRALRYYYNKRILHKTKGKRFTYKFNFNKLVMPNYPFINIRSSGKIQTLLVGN", "summary_of_the_method": "as §1"}}, "data": [{"sequence": "AGGTCC", "values": [{"measurement": "binding signal", "setting": "ERG", "result": "1.02 fold enrichment (6-mer frequency, TF over GST control)"}, {"measurement": "binding signal", "setting": "EHF", "result": "1.05 fold enrichment (6-mer frequency, TF over GST control)"}, {"measurement": "binding signal", "setting": "SPIC", "result": "1.2 fold enrichment (6-mer frequency, TF over GST control)"}, {"measurement": "binding signal", "setting": "ELK4", "result": "1.02 fold enrichment (6-mer frequency, TF over GST control)"}, {"measurement": "binding signal", "setting": "ETV2", "result": "1.08 fold enrichment (6-mer frequency, TF over GST control)"}, {"measurement": "binding signal", "setting": "ELF3", "result": "1.07 fold enrichment (6-mer frequency, TF over GST control)"}, {"measurement": "binding signal", "setting": "ETV1", "result": "1.05 fold enrichment (6-mer frequency, TF over GST control)"}, {"measurement": "binding signal", "setting": "ETV3L", "result": "1.03 fold enrichment (6-mer frequency, TF over GST control)"}, {"measurement": "binding signal", "setting": "SPDEF", "result": "1.24 fold enrichment (6-mer frequency, TF over GST control)"}, {"measurement": "binding signal", "setting": "ETV3", "result": "1.03 fold enrichment (6-mer frequency, TF over GST control)"}]}]}
